# Results published in PubChem BioAssay (Tox21).
# “And” between values parts separate entries of the source, which are not always exact repeats. Identical values can stand only once. Inconclusive results are not listed. A call without a number means that no potency is given here. Some compounds were tested as several samples or in several runs, with calls that do not always agree. The source made the active and inactive calls. Unless noted, calls come from the whole dose curve; as a rule, active = well fitted curve in the direction sought with a large enough effect in the repeat runs; inconclusive = weak or mixed curves; inactive = no such curve, though single readings can be large; an effect the other way counts as inactive or inconclusive.
# Legend:
# [1] = qHTS assay to identify small molecule antagonists of the glucocorticoid receptor (GR) signaling pathway - cell viability counter screen (AID 720693); note: nearly all actives have a fitted effect of over 55% in size
# [2] = qHTS assay for identifying genotoxic compounds that show differential cytotoxicity against isogenic chicken DT40 cell lines with known DNA damage response pathways - wild type cell line (AID 743012); note: nearly all actives have a fitted effect of over 60% in size; note: potency is the fitted concentration of half-maximal effect
# Procedure, shortened: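 Wild-type DT40 cells (300/well) exposed to compounds for 40 hours at 37 C/5% CO2. Viability read by CellTiter-Glo luminescence after 30 min at room temperature.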
# [3] = qHTS assay for identifying genotoxic compounds that show differential cytotoxicity against isogenic chicken DT40 cell lines with known DNA damage response pathways - Rev3 mutant cell line (AID 743014); note: nearly all actives have a fitted effect of over 55% in size; note: potency is the fitted concentration of half-maximal effect
# [4] = qHTS assay for identifying genotoxic compounds that show differential cytotoxicity against isogenic chicken DT40 cell lines with known DNA damage response pathways - Rad54/Ku70 mutant cell line (AID 743015); note: nearly all actives have a fitted effect of over 60% in size; note: potency is the fitted concentration of half-maximal effect
# [5] = qHTS assay to identify small molecule antagonists of the androgen receptor (AR) signaling pathway - cell viability counter screen (AID 743033; note: nearly all actives have a fitted effect of over 45% in size)
# [6] = qHTS assay to identify small molecule antagonists of the androgen receptor (AR) signaling pathway using the MDA cell line - cell viability counter screen (AID 743041; note: nearly all actives have a fitted effect of over 45% in size; note: potency is the fitted concentration of half-maximal effect)
# Procedure, shortened: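 R1881-driven MDA-kb2 AR-luc cells, 3,000/well, were dosed with library compounds for 16 h; cell health came from CellTiter-Fluor fluorescence in the reporter wells.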
# [7] = biological target: Androgen receptor (Homo sapiens) (UniProt P10275); test: qHTS assay to identify small molecule agonists of the androgen receptor (AR) signaling pathway (AID 743036; active = well fitted activation curve with a large enough effect in the signal ratio in the repeat runs, with a control signal flat, not every such curve was filed as active; the % refers to the signal ratio)
# Sequence of Androgen receptor (Homo sapiens) (P10275 whole entry, looked up): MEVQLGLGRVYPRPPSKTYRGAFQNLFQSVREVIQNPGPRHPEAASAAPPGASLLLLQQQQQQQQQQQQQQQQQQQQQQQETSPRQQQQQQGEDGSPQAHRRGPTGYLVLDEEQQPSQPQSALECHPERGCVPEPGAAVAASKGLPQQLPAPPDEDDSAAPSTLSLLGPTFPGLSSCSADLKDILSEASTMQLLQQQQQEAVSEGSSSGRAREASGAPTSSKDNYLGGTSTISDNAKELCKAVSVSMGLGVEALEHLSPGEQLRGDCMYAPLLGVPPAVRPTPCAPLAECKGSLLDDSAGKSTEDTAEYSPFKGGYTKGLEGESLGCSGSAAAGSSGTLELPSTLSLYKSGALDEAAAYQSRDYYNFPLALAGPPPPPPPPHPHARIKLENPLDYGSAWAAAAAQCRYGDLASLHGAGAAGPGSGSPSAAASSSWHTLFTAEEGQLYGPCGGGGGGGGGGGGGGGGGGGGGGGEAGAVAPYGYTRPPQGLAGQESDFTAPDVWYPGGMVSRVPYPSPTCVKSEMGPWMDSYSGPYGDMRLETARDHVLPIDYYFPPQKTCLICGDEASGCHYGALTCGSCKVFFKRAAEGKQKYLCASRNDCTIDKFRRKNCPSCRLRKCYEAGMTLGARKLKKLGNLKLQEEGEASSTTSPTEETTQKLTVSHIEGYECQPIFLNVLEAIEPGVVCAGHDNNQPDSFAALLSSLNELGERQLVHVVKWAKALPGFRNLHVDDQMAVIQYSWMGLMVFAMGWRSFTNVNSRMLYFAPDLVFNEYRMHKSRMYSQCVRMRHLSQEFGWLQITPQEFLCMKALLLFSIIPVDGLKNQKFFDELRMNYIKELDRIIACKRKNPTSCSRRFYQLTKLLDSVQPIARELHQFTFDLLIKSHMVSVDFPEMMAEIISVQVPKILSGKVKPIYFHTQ
# Procedure, shortened: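 Agonist activity was scored by beta-lactamase reporter fluorescence in stably transfected HEK293 cells exposed to compounds for 16 h at 37C and 5% CO2. Substrate loading took 2 h at room temperature.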
# [8] = biological target: Androgen receptor (Homo sapiens) (UniProt P10275); test: qHTS assay to identify small molecule agonists of the androgen receptor (AR) signaling pathway using the MDA cell line (AID 743040; note: nearly all actives have a fitted effect of over 20% in size; note: potency is the fitted concentration of half-maximal effect)
# Procedure, shortened: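 After a 5 h incubation at 37C and 0% CO2, MDA-kb2 reporter cells were dosed with compounds in DMSO and kept 16 h under the same conditions. Luciferase activity was then read as luminescence with ONE-Glo.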
# [9] = biological target: Androgen receptor (Homo sapiens) (UniProt P10275); test: qHTS assay to identify small molecule antagonists of the androgen receptor (AR) signaling pathway using the MDA cell line (AID 743042; note: nearly all actives have a fitted effect of over 55% in size; note: potency is the fitted concentration of half-maximal effect)
# Procedure, shortened: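 Antagonist mode: compounds plus R1881 agonist added to MDA-kb2 AR-luc cells, incubated 16 h at 37C. Luciferase reporter luminescence quantified, with multiplexed CellTiter-Fluor readout for cell viability.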
# [10] = biological target: Androgen receptor (Homo sapiens) (UniProt P10275); test: qHTS assay to identify small molecule antagonists of the androgen receptor (AR) signaling pathway (AID 743035; active = well fitted inhibition curve with a large enough effect in the signal ratio in the repeat runs, not every such curve was filed as active; the % refers to the signal ratio)
# Procedure, shortened: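 HEK293 cells stably carrying UAS-beta-lactamase reporter, 2,000/well, given compounds plus R1881 agonist and incubated 16 h at 37C. LiveBLAzer B/G FRET substrate then added for 2 h at room temperature before fluorescence reading.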
structure (smiles),measurement,setting,value
O=S1OCCO1,Potency,[1],inactive
same,Potency,[2],inactive
same,Potency,[3],inactive
same,Potency,[4],inactive
same,Potency,[5],inactive
same,Potency,[6],inactive
Nc1ccc(Cl)cc1[N+](=O)[O-],Potency,[1],inactive
same,Potency,[2],inactive
same,Potency,[3],inactive
same,Potency,[4],inactive
same,Potency,[5],inactive
same,Potency,[7],inactive
same,Potency,[8],inactive
same,Potency,[6],inactive
same,Potency,[9],inactive
C[N+](C)(C)CCOC(N)=O,Potency,[1],inactive
same,Potency,[2],inactive
same,Potency,[3],inactive
same,Potency,[4],inactive
same,Potency,[5],inactive
same,Potency,[7],inactive
same,Potency,[8],inactive
same,Potency,[6],inactive
same,Potency,[9],inactive
O=C(CCCN1CCC(O)(c2ccc(Br)cc2)CC1)c1ccc(F)cc1,Potency,[1],inactive
same,Potency,[2],5.07 µM (active)
same,Potency,[3],2.85 µM (active)
same,Potency,[4],4.52 µM (active)
same,Potency,[5],inactive
same,Potency,[6],inactive
CCC(C)(C)C1CCC(O)CC1 (stereo not given),Potency,[1],inactive
same,Potency,[2],inactive
same,Potency,[3],inactive
same,Potency,[4],inactive
same,Potency,[5],inactive
same,Potency,[6],inactive
O=C(N/N=C/c1ccc([N+](=O)[O-])o1)c1ccc(O)cc1,Potency,[1],inactive
same,Potency,[2],4.52 µM (active)
same,Potency,[3],4.03 µM (active)
same,Potency,[4],4.52 µM (active)
same,Potency,[5],inactive
same,Potency,[8],inactive
same,Potency,[9],4.52 µM (active)
CCC(=O)OC/C=C/c1ccccc1,Potency,[1],inactive
same,Potency,[2],inactive
same,Potency,[3],inactive
same,Potency,[4],inactive
same,Potency,[5],inactive
same,Potency,[6],inactive
C[N+]1(C)CCC(=C(c2ccccc2)c2ccccc2)CC1,Potency,[1],inactive
same,Potency,[2],inactive
same,Potency,[3],inactive
same,Potency,[4],inactive
same,Potency,[5],inactive
same,Potency,[6],inactive
[O]=[Bi],"viability change, negative = cytotoxic",[1],-0.0549% [at 7.04 µM] (inactive)
same,"activity change, negative = cytotoxicity",[2],-3.35% [at 8.52 µM] (inactive)
same,"activity, negative = cytotoxicity",[3],0.555% [at 8.53 µM] (inactive)
same,"activity change, negative = cytotoxicity",[4],2.55% [at 8.55 µM] (inactive)
same,"activity change, negative = cytotoxicity",[5],-10.1% [at 7.04 µM] (inactive)
same,"viability change, negative = cytotoxic",[6],-2.29% [at 8.47 µM] (inactive)
Nc1ccc(S(=O)(=O)O)c(N)c1,Potency,[1],inactive
same,Potency,[2],inactive
same,Potency,[3],inactive
same,Potency,[4],inactive
same,Potency,[5],inactive
same,Potency,[6],inactive
CC(C)OCC1CO1 (stereo not given),Potency,[1],inactive
same,Potency,[2],inactive
same,Potency,[3],inactive
same,Potency,[4],inactive
same,Potency,[5],inactive
same,Potency,[6],inactive
CC(=O)[C@H]1CC[C@H]2[C@@H]3C=CC4=CC(=O)CC[C@@]4(C)[C@@H]3CC[C@]12C,Potency,[1],inactive
same,Potency,[2],4.03 µM (active)
same,Potency,[3],3.59 µM (active)
same,Potency,[4],4.52 µM (active)
same,Potency,[5],inactive
same,Potency,[8],9.02 µM (active)
same,Potency,[6],inactive
same,Potency,[9],inactive
CC1=CC(=O)CC(C)(C)C1(O)/C=C/C(C)=C\C(=O)O (stereo not given),Potency,[1],inactive
same,Potency,[2],inactive
same,Potency,[3],inactive
same,Potency,[4],inactive
same,Potency,[5],inactive
same,Potency,[6],inactive
CC(C)=CC=O,Potency,[1],inactive
same,Potency,[2],inactive
same,Potency,[3],inactive
same,Potency,[4],inactive
same,Potency,[5],inactive
same,Potency,[10],inactive
same,Potency,[8],inactive
same,Potency,[6],inactive
same,Potency,[9],inactive
Oc1ccc(Nc2ccccc2)cc1,Potency,[1],inactive
same,Potency,[2],5.45 µM (active)
same,Potency,[3],6.11 µM (active)
same,Potency,[4],6.86 µM (active)
same,Potency,[5],inactive
same,Potency,[7],inactive
same,Potency,[8],inactive
COc1cc2ncnc(Nc3ccc(F)c(Cl)c3)c2cc1OCCCN1CCOCC1,Potency,[1],inactive
same,Potency,[2],26.6 µM (active)
same,Potency,[3],26.6 µM (active)
same,Potency,[4],21.1 µM (active)
same,Potency,[5],inactive
same,Potency,[7],inactive
same,Potency,[8],inactive
CC(C)CCCCCCOC(=O)CCCCC(=O)OCCCCCCC(C)C,Potency,[1],inactive
same,Potency,[2],inactive
same,Potency,[3],30.6 µM (active)
same,Potency,[4],inactive
same,Potency,[5],inactive
same,Potency,[6],inactive
CCCC1C(CC)=CC(CC)=CN1c1ccccc1 (stereo not given),Potency,[1],inactive
same,Potency,[2],2.73 µM (active)
same,Potency,[3],2.17 µM (active)
same,Potency,[4],1.93 µM (active)
same,Potency,[5],inactive
same,Potency,[6],54.5 µM (active)
Cc1cc(O)c(C(C)C)cc1Cl,Potency,[1],inactive
same,Potency,[2],inactive
same,Potency,[3],inactive and 61.1 µM (active)
same,Potency,[4],inactive and 48.6 µM (active)
same,Potency,[5],inactive
same,Potency,[6],inactive
CN1C(=O)CC(C)(c2ccccc2)C1=O (stereo not given),Potency,[1],inactive
same,Potency,[2],inactive
same,Potency,[3],inactive
same,Potency,[4],inactive
same,Potency,[5],inactive
same,Potency,[6],inactive
N#C/C(=C1/SC[C@@H](c2ccc(Cl)cc2Cl)S1)n1ccnc1,Potency,[1],inactive
same,Potency,[2],21.1 µM (active) and 13.3 µM (active) and 26.6 µM (active)
same,Potency,[3],26.6 µM (active) and 29.8 µM (active)
same,Potency,[4],26.6 µM (active) and 23.7 µM (active) and 33.5 µM (active)
same,Potency,[5],inactive
same,Potency,[6],inactive
CC(N)CN (stereo not given),Potency,[1],inactive
same,Potency,[2],inactive
same,Potency,[3],inactive
same,Potency,[4],inactive
same,Potency,[5],inactive
same,Potency,[6],inactive
CCc1c2c(nc3ccc(OC(=O)N4CCC(N5CCCCC5)CC4)cc13)-c1cc3c(c(=O)n1C2)COC(=O)[C@]3(O)CC,Potency,[1],inactive
same,Potency,[2],5.96 µM (active)
same,Potency,[3],5.96 µM (active)
same,Potency,[4],4.22 µM (active)
same,Potency,[6],inactive
COCC(O)CO (stereo not given),Potency,[1],inactive
same,Potency,[2],inactive
same,Potency,[3],inactive
same,Potency,[4],inactive
same,Potency,[5],inactive
same,Potency,[6],inactive
C=CCOC(=O)/C=C\C(=O)OCC=C,Potency,[1],inactive
same,Potency,[2],inactive
same,Potency,[3],inactive
same,Potency,[4],inactive
same,Potency,[10],inactive
same,Potency,[7],inactive
same,Potency,[8],inactive
same,Potency,[9],inactive
O=C(Nc1ccc([N+](=O)[O-])cc1)Nc1ccc([N+](=O)[O-])cc1,Potency,[1],inactive
same,Potency,[2],10.6 µM (active)
same,Potency,[3],10.6 µM (active)
same,Potency,[4],11.9 µM (active)
same,Potency,[6],inactive
CCNC(=O)N1CCN(CCCC(c2ccc(F)cc2)c2ccc(F)cc2)CC1,Potency,[1],inactive
same,Potency,[2],5.31 µM (active)
same,Potency,[3],7.5 µM (active)
same,Potency,[4],6.68 µM (active)
same,Potency,[6],26.6 µM (active)
